This test in a line: S. aureus quorum sensing inhibitors, primary screen, RNAIII-GFP reporter, flow cytometry (AID 527).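 Note: 0% = AIP-stimulated control and 100% = unstimulated bacteria without AIP.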 The following applies: S. aureus RN6390 RNAIII-GFP reporter, AIP-induced, flow cytometry 3 h, at 2 µM, stronger effect = higher value. In general terms: A flow cytometer gives signals particle by particle.
Setting [1] is: measured here: inhibition of GFP MFI.

Screen size: about 24,000 compounds; about 65 (0.3%) were called active.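 Rule for the calls: active = share of bacteria positive for the green fluorescent reporter and its mean brightness both inhibited by 50% or more; inactive = the rest, inconclusive results apart.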 What follows is part of a selection rich in actives, with near analogues and random picks from the rest.

Our source for the inhibition values is PubChem BioAssay AID527 (NMMLSC, 2006).

`O=C(O)c1cccc2c1C(=O)N(C1CCCCC1)C2`: the inhibition is 0% (inactive). Further, the inhibition under setting [1] was determined as 21.1%.

Turning to `CCOc1cc(C(=O)Nc2ncccn2)cc(OCC)c1OCC`, the inhibition is -0.2% (inactive). Also, under setting [1], the inhibition came out at 0.7%.

In the case of `CCOc1ccccc1-n1c(SCC(=O)NCc2ccco2)nnc1-c1ccncc1`, the inhibition is -4.3% (inactive). Moreover, the inhibition under setting [1] was -22.1%.

For the molecule `CC(c1ccco1)N(C(=O)c1ccc(S(=O)(=O)N2CCCCC2)cc1)c1ccccn1` (stereo not drawn), the inhibition was -0.6% (inactive). The inhibition under setting [1] was 4.5%.

For `CCOC(=O)Cn1c(=O)oc2cc(S(=O)(=O)N(C)Cc3ccco3)ccc21`, the inhibition is -6.4% (inactive). In addition, the inhibition under setting [1] came out at -10.2%.

On to `CN(C)/C=C1\C=C(c2ccccc2)OC1=O`, for which the inhibition is 0.4% (inactive). For the same molecule, the inhibition under setting [1] was 1.9%.

For the molecule `O=C(O)Cc1ccc(-c2ccccc2)cc1`, the inhibition was -0.8% (inactive). Under setting [1], the inhibition is 3.1%.

As for `Cc1cc(NC(=O)CSc2nnc(-c3ccc(Cl)s3)o2)no1`, the inhibition was -5.9% (inactive). For the same molecule, the inhibition under setting [1] was found to be -26.8%.

Take `O=C(CSc1nc2ccccc2o1)N1CCN(c2ccc(Cl)cc2)CC1`: the inhibition is 0.5% (inactive). For the same molecule, the inhibition under setting [1] was 5.2%.

Take `COc1ccc(OC)c(C2N(c3ccccn3)C(=O)C3CCCN32)c1` (stereo not drawn): the inhibition was -2.2% (inactive). Also, under setting [1], the inhibition worked out at -7.1%.

Regarding `CC1CN(C(=O)c2ccc3c(c2)OCO3)OC(c2ccccc2)O1` (stereo not drawn), the inhibition was 6% (inactive). In addition, under setting [1], the inhibition was determined as 10.1%.

As to `Cc1ccc(S(=O)(=O)N2C3C=CC(C3)C2C(=O)O)cc1` (stereo not drawn), the inhibition is -5.7% (inactive). In addition, the inhibition under setting [1] turned out to be -28.5%.

On to `Cc1nc2nc[nH]n2c(=O)c1NC(=O)c1cccc(OCC(C)C)c1`, for which the inhibition is -5.4% (inactive). In addition, the inhibition under setting [1] came to -8.1%.

Consider `Cc1c(NC(=O)C(C)OC(=O)c2cc3c4ccccc4n(C)c3s2)c(=O)n(-c2ccccc2)n1C` (stereo not drawn), for which the inhibition was 0.6% (inactive). Moreover, the inhibition under setting [1] was 3.3%.

With `CSc1ccc(NC(=O)N2CC(C)OC(C)C2)cc1` (stereo not drawn), the inhibition is 0% (inactive). Under setting [1], the inhibition is 1.1%.

As to `Cn1c(COc2ccc(Cl)cc2)nc2ccccc2c1=O`, the inhibition is -6.8% (inactive). In addition, under setting [1], the inhibition came out at -42.8%.

Take `CCOc1ccc(OCC)c(NC(=O)C2CCN(S(=O)(=O)c3c(C)noc3C)CC2)c1`: the inhibition was -1.2% (inactive). The inhibition under setting [1] was -15.6%.

As for `CCS(=O)(=O)N1CCCC(C(=O)NCCCN(C)Cc2ccccc2)C1` (stereo not drawn), the inhibition was -4.7% (inactive). Further, the inhibition under setting [1] was -9.5%.

For `Cc1ccc(NC2=NC(c3ccccc3)n3c(nc(C)cc3=O)N2)cc1` (stereo not drawn), the inhibition was -2.1% (inactive). For the same molecule, under setting [1], the inhibition was -6.2%.

As to `Cc1cc(Nc2cccc(C)c2C)n2ncnc2n1`, the inhibition was 0% (inactive). Also, the inhibition under setting [1] worked out at 1.4%.

Take `COc1ccc(OC)c(NC(=O)CCN2CCC(C)CC2)c1`: the inhibition is -0.7% (inactive). Also, under setting [1], the inhibition is -21.9%.

Take `O=C(CCn1c(=O)[nH]c2ccccc2c1=O)NCCCN1CCN(c2cccc(Cl)c2)CC1`: the inhibition is -4.8% (inactive). Further, the inhibition under setting [1] came out at -25.8%.

Consider `O=C(c1ccco1)N1CCN(C(=O)c2ccc(COc3ccc(F)cc3)o2)CC1`, for which the inhibition was 2.8% (inactive). Besides, the inhibition under setting [1] was 8%.

Take `COC(=O)CN(c1nc(C)c(Cl)c(OC)n1)S(=O)(=O)c1ccc(C)cc1`: the inhibition is -3.6% (inactive). Under setting [1], the inhibition is -2.5%.

Consider `COc1ccc(N2C(=O)c3cccc4cccc(c34)C2=O)nn1`, for which the inhibition is -1.1% (inactive). For the same molecule, under setting [1], the inhibition was -16.4%.

Turning to `Cc1ccc(NC(=O)CSc2nnc(-c3cnccn3)n2Cc2ccco2)cc1C`, the inhibition was -0.7% (inactive). In addition, under setting [1], the inhibition is -6.3%.

`COCCCNC(=O)CSc1nc2ccc(N3CCOCC3)cc2c(=O)n1CCc1ccccc1`: the inhibition is 10.2% (inactive). Besides, under setting [1], the inhibition came to 33.4%.

`C=CCSc1nnc(Cn2c(=O)sc3ccccc32)n1C`: the inhibition is 24.2% (inactive). The inhibition under setting [1] is 43.3%.

For the molecule `OCc1n[nH]c(CO)n1`, the inhibition was -8.3% (inactive). Besides, under setting [1], the inhibition turned out to be -35.9%.

For `COc1cc(C(O)c2nc3ccccc3n2C)cc(OC)c1OC` (stereo not drawn), the inhibition is -4% (inactive). Besides, the inhibition under setting [1] was found to be -99.6%.

In the case of `COc1ccc(NC(=O)CCNC(=O)Cn2ccc3ccccc3c2=O)c(OC)c1`, the inhibition is -1.1% (inactive). Also, the inhibition under setting [1] was -13.6%.

With `N#CCCn1cnc2ccccc21`, the inhibition was 2.1% (inactive). Also, the inhibition under setting [1] was 38.9%.

As to `Cn1c(=O)[nH]c(=O)c2c1nc(NCCCn1ccnc1)n2Cc1cccc(Br)c1`, the inhibition is -0.5% (inactive). Further, the inhibition under setting [1] is -1.6%.

For the molecule `CN(C)CCCn1c(N)c(C#N)c2nc(C#N)c(C#N)nc21`, the inhibition was -1% (inactive). The inhibition under setting [1] was 1.8%.

As to `CC1CC(C)CN(CC(=O)Nc2ccc(S(N)(=O)=O)cc2)C1` (stereo not drawn), the inhibition is -0.3% (inactive). For the same molecule, the inhibition under setting [1] was -0.4%.

Consider `COc1cccc(N(C(=O)c2ccn[nH]2)C2(C(=O)Nc3c(C)cccc3C)CCCCC2)c1`, for which the inhibition was 5.5% (inactive). Moreover, under setting [1], the inhibition was -8%.

As for `CCN(Cc1nc2ccccc2c(=O)[nH]1)Cc1cc(=O)oc2cc(C)c(C)cc12`, the inhibition was 4.2% (inactive). The inhibition under setting [1] was 13.1%.

In the case of `O=C(CC(NCCN1CCOCC1)C(=O)O)Nc1cccc(Cl)c1` (stereo not drawn), the inhibition was -0.4% (inactive). For the same molecule, under setting [1], the inhibition is 7.8%.

`CCN(CC)S(=O)(=O)c1ccc2[nH]cc(C(=O)NCCc3ccccc3)c(=O)c2c1`: the inhibition was -0.1% (inactive). Besides, under setting [1], the inhibition is -2.7%.

Turning to `CCOc1ccc(-c2cn(S(=O)(=O)c3cccc4nsnc34)nc2N)cc1`, the inhibition was 2.7% (inactive). Further, the inhibition under setting [1] stood at 26.8%.

On to `COc1cc(C2C(C#N)=C(N)Oc3n[nH]c(-c4ccccn4)c32)cc(OC)c1OC` (stereo not drawn), for which the inhibition was -3.4% (inactive). For the same molecule, the inhibition under setting [1] is 8.1%.

As for `Cc1cccc(N2CCN(C(=O)C3CCN(S(=O)(=O)c4cnc[nH]4)CC3)CC2)c1C`, the inhibition was -9.8% (inactive). Further, under setting [1], the inhibition was -17%.

As to `Cc1ccccc1CN1CCN(C(=O)c2cccc(F)c2)CC1`, the inhibition is -0.2% (inactive). Also, the inhibition under setting [1] is -10.6%.

For the molecule `O=C(CN1CCOCC1)N1CCCc2c1c(=O)oc1ccc(OCc3ccccc3)cc21`, the inhibition was 7.9% (inactive). Besides, the inhibition under setting [1] is 27.4%.

A word on the inhibition: it is the change of the read-out against control, counted positive when it falls.
